Test results reported in the supplement of paper PMC4709259.
Where a name gives a salt, the structure may show the parent alone. ± gives the standard deviation.

What was measured:
Jurkat [1] = experiment: mean cell size (FSC-A) relative to DMSO control (fraction of control); higher = larger cells; settings: 48 h
Outline: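 Jurkat cells seeded at 600 cells/µl were incubated 1 h, then exposed for 48h to the Enzo Screen-Well FDA Approved Drug Library v2.0 at 25µM in 0.9% (v/v) final DMSO. Drugs that cut counts below 20% of controls were diluted 10-fold and retested, down to 25nM. Cell count and mean cell size (forward scatter area) were read on an Accuri C6 flow cytometer, relative to solvent-only controls. Plates held 6-12 controls; values are means of 3 biological replicates.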

Jurkat [2] = experiment: cell count relative to DMSO control (fraction of control); higher = more cells (less growth inhibition); settings: 48 h

## CC(C)OC(=O)C(C)(C)Oc1ccc(C(=O)c2ccc(Cl)cc2)cc1 [Fenofibrate] (concentration: 25 µM)
Jurkat [1]
  mean cell size: 1.01 ± 0.04
Jurkat [2]
  cell count: 0.477 ± 0.067

## CC[C@@H](CO)NCCN[C@@H](CC)CO [Ethambutol Dihydrochloride] (concentration: 25 µM)
Jurkat [1]
  mean cell size: 1.02 ± 0.064
Jurkat [2]
  cell count: 0.721 ± 0.18

## CO/N=C(\C(=O)N[C@@H]1C(=O)N2C(C(=O)O)=C(COC(C)=O)CS[C@H]12)c1csc(N)n1 [Cefotaxime Acid] (concentration: 25 µM)
Jurkat [1]
  mean cell size: 0.944 ± 0.025
Jurkat [2]
  cell count: 0.957 ± 0.025

## NC(=O)N1c2ccccc2C=Cc2ccccc21 [Carbamazepine] (concentration: 25 µM)
Jurkat [1]
  mean cell size: 0.955 ± 0.044
Jurkat [2]
  cell count: 1.14 ± 0.065

## CC(C)N1CCN(c2ccc(OCC3COC(Cn4cncn4)(c4ccc(Cl)cc4Cl)O3)cc2)CC1 (stereo not drawn) [Terconazole] (concentration: 25 µM)
Jurkat [1]
  mean cell size: 0.891 ± 0.017
Jurkat [2]
  cell count: 0.299 ± 0.11

## O=C(O)CCCCCCCC(=O)O [Azelaic Acid] (concentration: 25 µM)
Jurkat [1]
  mean cell size: 0.921 ± 0.062
Jurkat [2]
  cell count: 0.477 ± 0.081

## Clc1ccc(COC(Cn2ccnc2)c2ccc(Cl)cc2Cl)cc1 (stereo not drawn) [Econazole Nitrate] (concentration: 25 µM)
Jurkat [1]
  mean cell size: 0.959 ± 0.03
Jurkat [2]
  cell count: 0.774 ± 0.096

## COCCOC(=O)C1=C(C)NC(C)=C(C(=O)OC(C)C)C1c1cccc([N+](=O)[O-])c1 (stereo not drawn) [Nimodipine] (concentration: 25 µM)
Jurkat [1]
  mean cell size: 0.938 ± 0.027
Jurkat [2]
  cell count: 0.628 ± 0.17

## NCCc1ccc(O)c(O)c1 [Dopamine·HCl] (concentration: 25 µM)
Jurkat [1]
  mean cell size: 0.951 ± 0.029
Jurkat [2]
  cell count: 0.909 ± 0.097

## CCN(CC)CCOC(=O)C1(C2CCCCC2)CCCCC1 [Dicyclomine·HCl] (concentration: 25 µM)
Jurkat [1]
  mean cell size: 0.9222 ± 0.0091
Jurkat [2]
  cell count: 0.922 ± 0.054

## C#C[C@]1(O)CC[C@H]2[C@@H]3CCc4cc(O)ccc4[C@H]3CC[C@@]21C [Ethinyl Estradiol] (concentration: 25 µM)
Jurkat [1]
  mean cell size: 1.22 ± 0.075
Jurkat [2]
  cell count: 0.263 ± 0.035

## CCc1c2c(nc3ccc(OC(=O)N4CCC(N5CCCCC5)CC4)cc13)-c1cc3c(c(=O)n1C2)COC(=O)[C@]3(O)CC [Irinotecan·HCl] (concentration: 250 nM)
Jurkat [1]
  mean cell size: 1.05 ± 0.038
Jurkat [2]
  cell count: 0.414 ± 0.034

## CC1(C)C[C@@H]1C(=O)N/C(=C\CCCCSC[C@H](N)C(=O)O)C(=O)O [Cilastatin·Na] (concentration: 25 µM)
Jurkat [1]
  mean cell size: 0.942 ± 0.011
Jurkat [2]
  cell count: 1.03 ± 0.092

## C[N+](C)(C)C[C@H](O)CC(=O)[O-] [Levocarnitine] (concentration: 25 µM)
Jurkat [1]
  mean cell size: 0.938 ± 0.013
Jurkat [2]
  cell count: 1.01 ± 0.099

## Cc1nc2n(c(=O)c1CCN1CCC(c3noc4cc(F)ccc34)CC1)CCCC2 [Risperidone] (concentration: 25 µM)
Jurkat [1]
  mean cell size: 0.95 ± 0.051
Jurkat [2]
  cell count: 0.809 ± 0.13

## CN(C)CCCC1(c2ccc(F)cc2)OCc2cc(C#N)ccc21 (stereo not drawn) [Citalopram·HBr] (concentration: 25 µM)
Jurkat [1]
  mean cell size: 0.951 ± 0.031
Jurkat [2]
  cell count: 1.15 ± 0.039

## CC(=O)O[C@H]1C(=O)[C@@]2(C)[C@H]([C@H](OC(=O)c3ccccc3)[C@]3(O)C[C@H](OC(=O)[C@H](O)[C@@H](NC(=O)c4ccccc4)c4ccccc4)C(C)=C1C3(C)C)[C@]1(OC(C)=O)CO[C@@H]1C[C@@H]2O [Paclitaxel (Taxol)] (concentration: 25 nM)
Jurkat [1]
  mean cell size: 1.07 ± 0.022
Jurkat [2]
  cell count: 0.4 ± 0.048

## CC(=O)[C@H]1CC[C@H]2[C@@H]3CCC4=CC(=O)CC[C@]4(C)[C@H]3CC[C@]12C [Progesterone] (concentration: 25 µM)
Jurkat [1]
  mean cell size: 1 ± 0.045
Jurkat [2]
  cell count: 0.755 ± 0.052

## CCNC(=O)CCC/C=C\C[C@@H]1[C@@H](/C=C/[C@@H](O)CCc2ccccc2)[C@H](O)C[C@@H]1O [Bimatoprost] (concentration: 25 µM)
Jurkat [1]
  mean cell size: 0.87 ± 0.025
Jurkat [2]
  cell count: 0.307 ± 0.091

## CC(=O)OC(C)C[N+](C)(C)C (stereo not drawn) [Methacholine Chloride] (concentration: 25 µM)
Jurkat [1]
  mean cell size: 1.05 ± 0.022
Jurkat [2]
  cell count: 0.921 ± 0.049

## O=S(=O)(O)CCS [Mesna] (concentration: 25 µM)
Jurkat [1]
  mean cell size: 1.06 ± 0.026
Jurkat [2]
  cell count: 0.769 ± 0.16

## Cc1nc(Nc2ncc(C(=O)Nc3c(C)cccc3Cl)s2)cc(N2CCN(CCO)CC2)n1 [Dasatinib] (concentration: 2.5 µM)
Jurkat [1]
  mean cell size: 0.8161 ± 0.0028
Jurkat [2]
  cell count: 1.03 ± 0.063

## CNS(=O)(=O)CCc1ccc2[nH]cc(C3CCN(C)CC3)c2c1 [Naratriptan·HCl] (concentration: 25 µM)
Jurkat [1]
  mean cell size: 0.95 ± 0.019
Jurkat [2]
  cell count: 0.951 ± 0.065

## CCCNC(=O)NS(=O)(=O)c1ccc(Cl)cc1 [Chlorpropamide] (concentration: 25 µM)
Jurkat [1]
  mean cell size: 1.04 ± 0.021
Jurkat [2]
  cell count: 1.02 ± 0.048
